The nature of experiment [1]: qHTS assay to identify small molecule antagonists of the glucocorticoid receptor (GR) signaling pathway - cell viability counter screen (AID 720693; also: nearly all actives have a fitted effect of over 55% in size). (qHTS replaces the single test concentration by a dilution series.)
Experiment [2] can be described thus: qHTS assay for identifying genotoxic compounds that show differential cytotoxicity against isogenic chicken DT40 cell lines with known DNA damage response pathways - wild type cell line (AID 743012). Also: nearly all actives have a fitted effect of over 60% in size. Also: potency is read from the fitted curve at half-maximal effect. Summed up: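 Viability of DNA repair-proficient chicken DT40 cells was assessed by CellTiter-Glo luminescence following 40 h compound exposure at 37 C/5% CO2.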

A short description of experiment [3]: qHTS assay for identifying genotoxic compounds that show differential cytotoxicity against isogenic chicken DT40 cell lines with known DNA damage response pathways - Rev3 mutant cell line (AID 743014). Also: nearly all actives have a fitted effect of over 55% in size. Also: potency is read from the fitted curve at half-maximal effect.
Experiment [4] in a line: qHTS assay for identifying genotoxic compounds that show differential cytotoxicity against isogenic chicken DT40 cell lines with known DNA damage response pathways - Rad54/Ku70 mutant cell line (AID 743015). Also: nearly all actives have a fitted effect of over 60% in size. Also: potency is read from the fitted curve at half-maximal effect.
Experiment [5] can be described thus: qHTS assay to identify small molecule antagonists of the androgen receptor (AR) signaling pathway - cell viability counter screen (AID 743033; also: nearly all actives have a fitted effect of over 45% in size; also: potency is read from the fitted curve at half-maximal effect).
The target of experiment [6] is Androgen receptor (Homo sapiens) (UniProt P10275). The experiment is described as follows: qHTS assay to identify small molecule antagonists of the androgen receptor (AR) signaling pathway (AID 743035; active = well fitted inhibition curve with a large enough effect in the signal ratio in the repeat runs, not every such curve was filed as active; the % refers to the signal ratio; also: potency is read from the fitted curve at half-maximal effect). The procedure, abridged:
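Reporter HEK293 cells were exposed to compounds and R1881 overnight (16 h, 37C); beta-lactamase activity was then quantified by FRET fluorescence.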

The target is the same in experiment [7]. The experiment is described as follows: qHTS assay to identify small molecule agonists of the androgen receptor (AR) signaling pathway (AID 743036; active = well fitted activation curve with a large enough effect in the signal ratio in the repeat runs, with a control signal flat, not every such curve was filed as active; the % refers to the signal ratio). Summed up:
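Following a 4 h settling period, AR-UAS-bla HEK293 cells were dosed with compounds for 16 h at 37C. A 2 h room-temperature incubation with LiveBLAzer B/G FRET substrate preceded the fluorescence measurement.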

For experiment [8] the target is unchanged. The experiment is described as follows: qHTS assay to identify small molecule agonists of the androgen receptor (AR) signaling pathway using the MDA cell line (AID 743040; also: nearly all actives have a fitted effect of over 20% in size). The procedure, abridged: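 Cell-based luciferase reporter: MDA-kb2, MMTV promoter (AR + GR response elements). 16 h compound exposure at 37C; ONE-Glo, 30 min RT, luminescence.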
Experiment [9] in a line: qHTS assay to identify small molecule antagonists of the androgen receptor (AR) signaling pathway using the MDA cell line - cell viability counter screen (AID 743041; also: nearly all actives have a fitted effect of over 45% in size). Summed up: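 In this qHTS counter assay, fluorescence intensity after CellTiter-Fluor addition indicated viability of MDA-kb2 AR-luc cells given compounds and R1881 for 16 h at 37C.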
For experiment [10], the target named is Androgen receptor (Homo sapiens) (UniProt P10275). Briefly: qHTS assay to identify small molecule antagonists of the androgen receptor (AR) signaling pathway using the MDA cell line (AID 743042; also: nearly all actives have a fitted effect of over 55% in size; also: potency is read from the fitted curve at half-maximal effect). Summed up: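 MDA-kb2 cells (human breast carcinoma, stably carrying an MMTV-luciferase reporter responsive to AR and GR) were plated at 3,000 cells/well and preincubated 5 hr at 37C, then given compound plus R1881 agonist for 16 h. ONE-Glo luminescence was read.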

The source of these data is PubChem BioAssay (Tox21).

Values joined by “and” are separate entries in the source; they are usually repeats but may differ in a detail not shown here. Identical values can stand only once. Values without a mark were called inactive. Inconclusive results are not listed. Active and inactive are the calls of the source. Unless noted, calls follow the shape of the dose curve; as a rule, active = well fitted curve in the direction sought with a large enough effect in the repeat runs; inconclusive = weak or mixed curves; inactive = no such curve, though single readings can be large; an effect the other way counts as inactive or inconclusive.
% is scaled to controls: 0 for no effect and ±100 for the full control effect.

Sequence of Androgen receptor (Homo sapiens) (P10275 whole entry, looked up): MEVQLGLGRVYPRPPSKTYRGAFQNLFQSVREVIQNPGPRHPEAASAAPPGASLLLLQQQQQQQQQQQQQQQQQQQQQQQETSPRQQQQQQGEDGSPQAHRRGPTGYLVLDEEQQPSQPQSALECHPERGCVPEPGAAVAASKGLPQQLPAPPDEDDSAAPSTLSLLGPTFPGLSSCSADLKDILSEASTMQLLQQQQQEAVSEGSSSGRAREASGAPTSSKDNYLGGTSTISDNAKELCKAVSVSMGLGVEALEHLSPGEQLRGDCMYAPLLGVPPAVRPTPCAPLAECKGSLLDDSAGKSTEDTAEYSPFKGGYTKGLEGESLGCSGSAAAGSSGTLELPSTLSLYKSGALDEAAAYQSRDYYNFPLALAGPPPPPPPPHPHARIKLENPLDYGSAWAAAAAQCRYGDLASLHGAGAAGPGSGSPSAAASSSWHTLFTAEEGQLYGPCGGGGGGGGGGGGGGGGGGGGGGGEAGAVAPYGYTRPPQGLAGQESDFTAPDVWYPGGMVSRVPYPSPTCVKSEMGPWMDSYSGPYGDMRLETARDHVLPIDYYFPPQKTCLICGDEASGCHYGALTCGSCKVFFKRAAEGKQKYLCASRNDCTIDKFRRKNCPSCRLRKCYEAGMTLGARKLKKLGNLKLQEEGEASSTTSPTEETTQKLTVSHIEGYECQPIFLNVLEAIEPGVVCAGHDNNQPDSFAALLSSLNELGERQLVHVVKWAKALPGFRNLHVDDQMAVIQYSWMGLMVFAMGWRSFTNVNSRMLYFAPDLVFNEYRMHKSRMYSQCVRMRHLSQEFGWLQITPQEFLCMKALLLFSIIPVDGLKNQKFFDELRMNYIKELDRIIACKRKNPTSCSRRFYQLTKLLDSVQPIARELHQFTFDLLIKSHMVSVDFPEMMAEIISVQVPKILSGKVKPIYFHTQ

With `CCNP(=S)(OC)O/C(C)=C/C(=O)OC(C)C` (centres undefined), the Potency entry in experiment [1] and in [5] was “inactive” each time. Moreover, the results for the Potency in experiment [2], in [3] and in experiment [4] were 61.1 µM (active), 34.4 µM (active) and 54.5 µM (active), respectively.
Take `C[C@H]1CCCC(=O)CCC/C=C/c2cc(O)cc(O)c2C(=O)O1`: the Potency result in experiment [1] and in experiment [9] was “inactive” in each case. For the same molecule, the Potency is 20.9 µM (active) and 20 µM (active) in [2]; 16.6 µM (active) and 22.4 µM (active) in [3]; 16.6 µM (active) and 17.8 µM (active) in [4]; 42.1 µM (active) in [5]; 20.2 µM (active) in experiment [6]; 52.5 µM (active) in experiment [10]. The molecule was called inactive in [7] and in [8].
As for `ClCC1CO1` (centres undefined), the Potency result in experiment [1], in [2], in experiment [3], in [4], in experiment [5] and in [9] was “inactive” in each case.
In the case of `CCC1(CC)C(=O)C=CNC1=O`, the Potency result in experiment [1], in experiment [2], in [3], in experiment [4] and in [5] was “inactive” in each case.
Consider `BrCc1ccc(Br)cc1`, for which the Potency entry in [1], in [2], in [3], in experiment [4], in experiment [5] and in experiment [6] was “inactive” each time. Also, the Potency result in experiment [9] and in experiment [10] was “inactive” throughout. In [8], the outcome was inactive.
With `CN(C)C(=O)Oc1cc(OC(=O)N(C)C)cc(C(O)CNC(C)(C)C)c1` (centres undefined), the Potency entry in experiment [1], in [2], in experiment [3], in [4], in experiment [5] and in experiment [6] was “inactive” in each case. Besides, the Potency result in experiment [9] and in [10] was “inactive” each time. The call in [7] and in experiment [8] was inactive.
On to `NNC(N)=O`, for which the Potency result in experiment [1], in experiment [2], in [3], in [4], in experiment [5] and in experiment [9] was “inactive” in each case.
As for `CN(CCO)CCO`, the Potency result in experiment [1], in experiment [2], in experiment [3], in [4], in experiment [5] and in experiment [9] was “inactive” in each case.
For `Clc1cc2c(cc1Cl)Oc1cc(Cl)c(Cl)cc1O2`, the values for the viability change, negative = cytotoxic in experiment [1] and in experiment [9] were -0.875% [at 0.284 µM] and -3.89% [at 0.341 µM], respectively. In addition, the activity change, negative = cytotoxicity in experiment [2] is 0.129% [at 0.343 µM]; in [4], 7.26% [at 0.345 µM]; in [5], -3.41% [at 0.284 µM]. For the same molecule, the activity, negative = cytotoxicity in experiment [3] is 4.17% [at 0.343 µM]. Moreover, the activity change, negative = inhibition in experiment [6] is -2.78% [at 0.284 µM]; in experiment [10], -2.57% [at 0.341 µM]. Besides, in experiment [7], the activation was -3.9% [at 0.28 µM]. Besides, the activity change in [8] is 5.01% [at 0.341 µM].
In the case of `Oc1ccc(Cc2ccc(O)cc2)cc1`, the Potency entry in [1], in experiment [2], in experiment [3], in [4], in [5] and in experiment [9] was “inactive” each time.
Turning to `COc1cc(CC(C)N)cc(OC)c1OC` (centres undefined), the Potency result in experiment [1], in [2], in [3], in [4] and in experiment [5] was “inactive” throughout.
As to `CCc1cc(OC)c(C[C@H](C)N)cc1OC`, the Potency entry in experiment [1] and in experiment [5] was “inactive” throughout. In addition, the Potency in experiment [2] is 63.7 µM (active); in experiment [3] it was 71.5 µM (active); in [4] it was 63.7 µM (active).
As to `Clc1nc(Cl)nc(Nc2ccccc2Cl)n1`, the Potency result in experiment [1], in experiment [2], in experiment [3], in experiment [4] and in experiment [5] was “inactive” in each case.
On to `COC(=O)c1ccc(CBr)cc1`, for which the Potency result in [1], in experiment [2], in experiment [3], in [4], in [5] and in experiment [6] was “inactive” each time. For the same molecule, the Potency entry in [9] and in experiment [10] was “inactive” throughout. Besides, the molecule was called inactive in [7] and in experiment [8].
As to `C=CC=O`, the Potency result in experiment [1], in experiment [2], in experiment [3], in experiment [4], in experiment [5] and in [9] was “inactive” in each case.
Consider `COC(=O)c1ccccc1CS(=O)(=O)NC(=O)Nc1nc(OC)cc(OC)n1`, for which the Potency result in experiment [1], in experiment [2], in experiment [3], in experiment [4], in [5] and in [9] was “inactive” throughout.
On to `CCCCCCCC(=O)Cl`, for which the Potency result in [1], in experiment [2], in [3], in experiment [4], in [5] and in experiment [9] was “inactive” each time.
As for `CCC1(c2cccc(O)c2)CCCCN(C)C1` (centres undefined), the Potency result in experiment [1], in experiment [2], in experiment [3], in experiment [4], in experiment [5] and in experiment [9] was “inactive” each time.
Consider `Cc1ccc2cc(C)ccc2c1`, for which the Potency entry in [1], in experiment [2], in [3], in experiment [4], in experiment [5] and in experiment [9] was “inactive” in each case.
In the case of `CC(Cl)(Cl)Cl`, the Potency entry in experiment [1], in [2], in [3], in [4], in [5] and in experiment [9] was “inactive” throughout.
Turning to `BrCCc1ccccc1`, the Potency entry in experiment [1], in [2], in experiment [3], in [4], in experiment [5] and in experiment [9] was “inactive” throughout.
`CN1C(=O)COc2c(C(=O)NC3CN4CCC3CC4)cc(Cl)cc21` (centres undefined): the Potency entry in experiment [1], in experiment [2], in [3], in [4], in experiment [5] and in experiment [9] was “inactive” throughout.
As to `O=C(Cl)C(Cl)Cl`, the Potency result in experiment [1], in experiment [2], in experiment [3], in experiment [4], in experiment [5] and in [9] was “inactive” in each case.
In the case of `CC#Cc1cc(C)nc(Nc2ccccc2)n1`, the Potency result in experiment [1], in experiment [5] and in experiment [9] was “inactive” in each case. In addition, the Potency in experiment [2] was 54.4 µM (active); in experiment [3], 61.1 µM (active); in [4], 54.4 µM (active).
As to `C=C(Cl)CSC(=S)N(CC)CC`, the Potency entry in experiment [1], in experiment [5] and in experiment [9] was “inactive” throughout. For the same molecule, the Potency in experiment [2] was 33.5 µM (active); in [3], 66.8 µM (active); in experiment [4], 53 µM (active).
As to `Cc1ccc(-c2nc3ccc(C)cn3c2CC(=O)N(C)C)cc1`, the Potency result in [1], in experiment [2], in experiment [3], in experiment [4], in experiment [5] and in experiment [9] was “inactive” each time.
As to `C=CCc1cc(OC)c2c(c1)OCO2`, the Potency result in experiment [1], in [2], in experiment [3], in experiment [4], in experiment [5] and in experiment [9] was “inactive” in each case.
On to `Brc1c(Br)c(Br)c(Br)c(Br)c1Br`, for which the results for the viability change, negative = cytotoxic in experiment [1] and in experiment [9] were -0.032% [at 7.04 µM] and 1.47% [at 8.47 µM], respectively. Further, the figures for the activity change, negative = cytotoxicity in [2], in [4] and in experiment [5] were -12.6% [at 8.52 µM], 8.63% [at 8.55 µM] and -0.0996% [at 7.04 µM], respectively. In addition, the activity, negative = cytotoxicity in experiment [3] is 4.56% [at 8.53 µM].
Consider `Cc1cc(OC(=O)N(C)C)nn1C(=O)N(C)C`, for which the Potency entry in [1], in experiment [2], in experiment [3], in experiment [4], in [5] and in experiment [9] was “inactive” throughout.
For the molecule `O=C(O)c1c(Cl)ccc2cc(Cl)cnc12`, the Potency result in experiment [1], in experiment [2], in experiment [3], in [4], in experiment [5] and in experiment [9] was “inactive” throughout.
